The source of these data is ChEMBL document CHEMBL1157539, “Thousands of chemical starting points for antimalarial lead identification” (Nature, 2010).

Type in all cases: functional
The subject of assay [1] is Plasmodium falciparum. Put plainly: GSK_TCMDC: Inhibition of Plasmodium falciparum 3D7 in whole red blood cells, using parasite LDH activity as an index of growth. Test compounds present at 2uM.
In assay [2] the test system is Plasmodium falciparum. The assay is described as follows: GSK_TCMDC: Inhibition of Plasmodium falciparum Dd2 in whole red blood cells, using parasite LDH activity as an index of growth. Test compounds present at 2uM.
A further assay concerns HepG2. The assay is described as follows: GSK_TCMDC: Percent inhibition of human HepG2 cell line. Test compounds present at 10uM.

As for `CN(Cc1ccc(C#N)cc1)C1CCN(c2cc(NC(=O)c3ccc(F)cc3)ccn2)CC1.O=C(O)C(F)(F)F`, the Inhibition with Plasmodium falciparum [1] was 86%; in the assay on Plasmodium falciparum [2], 10%; in the assay on HepG2, 24%.

As for `CC(C)Cn1ncc2c3c(N)nc(N)nc3ccc21`, the Inhibition with Plasmodium falciparum [1] is recorded as 94%; with Plasmodium falciparum [2], 73%; in the assay on HepG2, 63%.

On to `CS(=O)(=O)NCCCNCc1ccc(-c2ccc(-c3nc4cc(C(F)(F)F)ccc4[nH]3)s2)cc1.O=C(O)C(F)(F)F`, for which the values for the Inhibition in the assay on Plasmodium falciparum [1], in the assay on Plasmodium falciparum [2] and with HepG2 were 99%, 73% and 21%, respectively.

Turning to `CS(=O)(=O)O.c1ccc2c(CNCCCCCCNCc3c(OCC4CC4)ccc4ccccc34)c(OCC3CC3)ccc2c1`, the Inhibition with Plasmodium falciparum [1] is recorded as 93%; in the assay on Plasmodium falciparum [2] it was 97%; in the assay with HepG2 it was 100%.

For the compound `Cc1cc(N[C@@H](Cc2ccccc2)C(=O)NCCOc2ccccc2)nc(NCc2ccccc2C)n1.O=C(O)C(F)(F)F`, the figures for the Inhibition in the assay with Plasmodium falciparum [1], with Plasmodium falciparum [2] and in the assay with HepG2 were 100%, 80% and 32%, respectively.

On to `Cc1cc(NC(=O)NCCN2CCC(NS(=O)(=O)c3ccc(Br)cc3)C2)c2ccccc2n1.O=C(O)C(F)(F)F` (centres undefined), for which the Inhibition came out at 99% in the assay with Plasmodium falciparum [1], 51% with Plasmodium falciparum [2] and 9% in the assay on HepG2.

For the compound `CS(=O)(=O)CCNCc1ccc(-c2ccc3c(Nc4ccc(Cl)cc4F)ccnc3c2)o1`, the figures for the Inhibition in the assay on Plasmodium falciparum [1], in the assay with Plasmodium falciparum [2] and with HepG2 were 99%, 98% and 6%, respectively.

Take `CN(c1ccccc1C(=O)Nc1ccccc1Oc1ccccc1)S(=O)(=O)c1ccccc1`: the Inhibition in the assay with Plasmodium falciparum [1] stood at 90%; in the assay with Plasmodium falciparum [2] it was 80%; with HepG2 it was 2%.

As for `Nc1c2ccccc2nc2ccc(Cl)cc12`, the Inhibition stood at 100% in the assay on Plasmodium falciparum [1], 100% with Plasmodium falciparum [2] and 55% in the assay on HepG2.

Regarding `CCc1cc(I)c2c(c1)C(NCCCNc1cc(=O)c3ccccc3[nH]1)CCN2.CS(=O)(=O)O` (centres undefined), the Inhibition worked out at 89% in the assay on Plasmodium falciparum [1], 32% in the assay with Plasmodium falciparum [2] and 19% with HepG2.

Take `CC(C)CN1CCCN(Cc2cccc(NC(=O)c3ccc(Cl)c(Cl)c3)c2)CC1.O=C(O)C(F)(F)F`: the Inhibition in the assay with Plasmodium falciparum [1] came to 91%; in the assay with Plasmodium falciparum [2] it was 9%; in the assay with HepG2, 10%.

For the compound `CCN(CC)C(=O)C1CCCN(C(=O)Nc2cc(C(F)(F)F)cc(C(F)(F)F)c2)C1` (centres undefined), the Inhibition worked out at 86% with Plasmodium falciparum [1], 98% in the assay with Plasmodium falciparum [2] and 0% with HepG2.

As to `COc1ccc(C(=O)CCC(=O)N(Cc2ccc(-c3ccc(CNCCc4ccccc4)cn3)cc2)C(C)CN(C)C)cc1F.O=C(O)C(F)(F)F` (centres undefined), the Inhibition with Plasmodium falciparum [1] came to 98%; in the assay on Plasmodium falciparum [2] it was 57%; with HepG2 it was 20%.

Regarding `[O-][s+]1c(Cl)c(-c2ccc(Cl)cc2)c2ccc(Cl)cc21` (centres undefined), the results for the Inhibition with Plasmodium falciparum [1], in the assay on Plasmodium falciparum [2] and in the assay with HepG2 were 91%, 99% and 33%, respectively.

With `Cc1ccc(Nc2nccc(NCC(O)c3cccc(C(F)(F)F)c3)n2)cc1` (centres undefined), the figures for the Inhibition in the assay on Plasmodium falciparum [1], in the assay on Plasmodium falciparum [2] and in the assay on HepG2 were 99%, 74% and 19%, respectively.

On to `N=C1NC(c2ccccc2)(c2ccccc2)C(=O)N1CC=Cc1ccccc1.O=C(O)C(F)(F)F`, for which the Inhibition is listed as 98% in the assay on Plasmodium falciparum [1], 70% in the assay with Plasmodium falciparum [2] and 23% with HepG2.

For the compound `Cc1[nH]c2c(C)cccc2c1C1CCN(CCC2CCN(C(=O)/C=C/c3ccc(Cl)c(Cl)c3)CC2)CC1`, the Inhibition in the assay on Plasmodium falciparum [1] is recorded as 100%; in the assay on Plasmodium falciparum [2] it was 79%; in the assay with HepG2 it was 67%.

For `CCCCc1cc(NC2CCN(C)CC2)nc(Nc2ccccc2)n1`, the Inhibition came to 100% with Plasmodium falciparum [1], 29% in the assay with Plasmodium falciparum [2] and 7% in the assay with HepG2.

As to `COc1cc2nc(N3CCC(CNC(=O)c4ccc(NC(=O)c5ccc(Cl)cc5)cc4)CC3)nc(N)c2cc1OC`, the Inhibition stood at 100% with Plasmodium falciparum [1], 100% in the assay with Plasmodium falciparum [2] and 98% in the assay on HepG2.

On to `Cl.Fc1ccc2ncc(Cl)c(CCN3CCC(NCc4cc5c(cn4)OCCO5)CC3)c2c1`, for which the Inhibition was found to be 93% in the assay with Plasmodium falciparum [1], 20% in the assay with Plasmodium falciparum [2] and 24% in the assay on HepG2.

For the compound `O=C(O)C(F)(F)F.c1cc(CNCCc2ccncc2)cc(-c2ccc(-c3nc4ccccc4[nH]3)s2)c1`, the values for the Inhibition in the assay on Plasmodium falciparum [1], in the assay with Plasmodium falciparum [2] and with HepG2 were 100%, 97% and 1%, respectively.

Take `Cc1cc2nc(-c3ccc(C(=O)NCc4cccc(C(F)(F)F)c4)cc3)[nH]c2cc1C`: the results for the Inhibition in the assay on Plasmodium falciparum [1], in the assay on Plasmodium falciparum [2] and in the assay on HepG2 were 98%, 34% and 4%, respectively.

Consider `C=C[C@H]1CN(CCCCCCC)CC[C@H]1CCN(C)c1ccnc2ccc(OC)cc12.O=C(O)C(=O)O`, for which the Inhibition worked out at 97% with Plasmodium falciparum [1], 93% in the assay on Plasmodium falciparum [2] and 22% in the assay with HepG2.

Consider `COc1ccc(S(=O)(=O)NCCC2CCN(CCCCCNC(=O)C=Cc3ccc(Cl)c(Cl)c3)CC2)cc1`, for which the Inhibition in the assay with Plasmodium falciparum [1] amounted to 87%; with Plasmodium falciparum [2] it was 0%; in the assay with HepG2, 36%.

With `CC(C)CCn1c(Sc2ccc(C#N)c([N+](=O)[O-])c2)nnc1-c1ccc(N(C)C)cc1`, the Inhibition in the assay on Plasmodium falciparum [1] is recorded as 97%; in the assay on Plasmodium falciparum [2], 96%; with HepG2, 11%.

As to `COc1cccc(C2=CC(c3ccccc3)n3ncc(C(=O)Nc4ccc(Cl)cc4)c3N2)c1` (centres undefined), the Inhibition came to 88% in the assay on Plasmodium falciparum [1], 28% in the assay on Plasmodium falciparum [2] and 7% in the assay with HepG2.

Consider `Cc1cc(C)c(NC(=O)NC2CCN(CCCCCNC(=O)/C=C/c3ccc(Cl)c(Cl)c3)C2)c(C)c1` (centres undefined), for which the Inhibition with Plasmodium falciparum [1] was found to be 99%; in the assay on Plasmodium falciparum [2], 48%; with HepG2, 23%.

For the compound `Br.CCOCc1cn(CC(=O)c2ccc(-c3ccccc3)cc2)c(C)nc1=N`, the Inhibition with Plasmodium falciparum [1] is 93%; in the assay with Plasmodium falciparum [2], 72%; in the assay on HepG2 it was 13%.
